From PubChem
In the library only some 5.7% were active in any assay of this set; here they are far more common.
hcDAF12 agonist: activators of H. contortus DAF-12 nuclear receptor. HEK293 hcDAF-12 lit1-tk-luc reporter, luminescence; 0% DMSO, 100% Δ7-dafachronic acid. activation, % at 6.8 µM. 1.4% of 370,000 active. AID 652067;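 active = activation above the mean of all tested compounds plus 3 SD, cut at about 5.5% in these data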;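 note: 100% = response to 3 µM Δ7-dafachronic acid high control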
hgDAF-12 ag: agonists of H. glycines DAF-12 nuclear receptor; 1.8% of 370,000 active; HEK293 GAL4-hgDAF12 UAS-luciferase reporter, agonist luminescence; normalized to butyrate control; AID 687014; activation, % at 6.8 µM;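 active = activation above a cutoff set at the mean of all screened compounds plus 3 SD, cut at about 10% in these data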;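 note: 0% = DMSO wells and 100% = sodium butyrate wells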
DAX1 inh-1: NR0B1 (DAX1) inhibition. P51843. HEK293 Gal4-DAX1 luciferase reporter, luminescence. inhibition, % at 6.75 µM. 0.99% of 340,000 active. AID 504766;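 active = inhibition above the mean over all tested compounds plus 3 SD, cut at about 4.2% in these data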;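 note: 0% = DAX1-transfected cells with DMSO and 100% = empty-vector control cells with DMSO; inhibition shows as a rise in luminescence from relieved DAX1 repression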
AHR activator: activators of human aryl hydrocarbon receptor | P35869 | AHR-responsive luciferase reporter cells, luminescence | activation, % at 5 µM | 2.5% of 320,000 active; in the data active = activation above about 47%;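 note: 0% = vehicle wells and 100% = reference agonist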
DAX1 inh-2: DAX1 (NR0B1) inhibition, primary screen; HEK293T StAR-luciferase reporter, SF-1/DAX-1 repression relief; inhibition, % at 6.8 µM; 1.1% of 370,000 active; AID 652010;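 active = inhibition above the mean over all tested compounds plus 3 SD, cut at about 3.6% in these data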;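 note: 0% = DAX-1 cells with DMSO and 100% = cells lacking DAX-1 with DMSO; higher inhibition means more luminescence from relief of DAX-1 repression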
ssDAF12 agonist: activators of S. stercoralis DAF-12 nuclear receptor. HEK293 ssDAF-12/GRIP1 lit1-tk-luc reporter, luminescence; % of 3 µM dafachronic acid response. activation, % at 6.8 µM. 1% of 370,000 active;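 active = activation above the mean over all tested compounds plus 3 SD, cut at about 0.9% in these data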;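 note: 0% = DMSO-only wells and 100% = 3 µM delta7-dafachronic acid wells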
Starred values were filed as active, the others as inactive; / = no result given.

SMILES	hcDAF12 agonist	hgDAF-12 ag	DAX1 inh-1	AHR activator	DAX1 inh-2	ssDAF12 agonist
Cc1ccc(Cn2nnc3c(=O)[nH]c(C4CCN(S(=O)(=O)c5ccccc5F)CC4)nc32)cc1	0	-1	0	-1	0	-1
COc1cccc(OCc2cc(/C=N/NC(=O)c3ccn[nH]3)ccc2OC)c1	0	5	2	63*	0	-1
CC(=O)c1ccc(-c2ccc(C(=O)N3CCCc4ccccc43)o2)cc1	-1	5	1	17	1	1.8*
NNc1ncnc2sc3c(c12)CCC3	4	12*	6.3*	37	1	1
CCN1C(=O)c2cccc3c(S(=O)(=O)Nc4ccccn4)ccc1c23	3	-1	6.7*	6	1	0
O=C(NCc1ccccc1)c1cc(-c2ccco2)on1	1	2	0	0	0	-1
CCOCCc1nnc(NC(=O)CS(=O)(=O)Cc2ccccc2)s1	-2	2	1	1	0	-1
COc1ccc(C(=O)NCCCCCCNC(=O)c2ccc(OC)cc2)cc1	1	1	0	4	0	0
Nc1c(C(=O)Nc2ccc3c(c2)OCCO3)nnn1CCc1ccccc1	0	9	-1	34	-2	-1
CCCC(=O)OC[C@H]1CN(C2CCCC2)S(=O)(=O)c2c(F)cccc2O1	3	-1	/	/	2	0
CC(C)NC(=O)NC(=O)COC(=O)CCCSc1nc2ccccc2s1	0	-1	7.4*	2	0	0
Cc1ccc(C)c(NC(=O)CN(C)C(=O)c2cc(-c3cccs3)nn2-c2ccccc2)c1	0	-4	1	6	-1	-1
CCOc1ccc(NC(=O)c2ccc(NC(=O)COC(=O)Cc3ccc(OC)cc3)cc2)cc1	0	5	1	9	1	-1
Cc1ccc(/C=N/n2c(-c3ccncc3)n[nH]c2=S)cc1	-2	3	-1	/	0	-1
COc1ccc2ccc(OC)c(/C=N/n3cnnc3)c2c1	-2	-1	-2	21	0	-1
CC(C)[C@H](NC(=O)c1ccccc1)C(=O)OCC(=O)NCC1CCCO1 (some centres not stated)	-2	2	0	1	2	-1
CC(=O)COc1cccc2ccc(/C=C/c3ccc(Br)s3)nc12	0	1	1	72*	0	-1
COc1ccc(NC(=O)CN(C)C(=O)Cc2c[nH]c3ccccc23)cc1	6.4*	0	1	22	1	0
CCOC(=O)N1CCN(C(=O)C[C@@H]2C[C@@]3(C(=O)OC)CCCCC=C3N(Cc3ccccc3)C2=O)CC1	-1	3	/	/	1	-1
O=C(Cn1nnc2ccccc21)NCc1ccccc1	3	11*	3	5	1	-1
C=C(C)c1cccc(C(C)(C)NC(=O)Nc2nnc(C(C)C)s2)c1	-1	-1	-1	3	0	-2
COc1ccc(S(=O)(=O)N(C)CC(=O)Nc2ccc3c(c2)OCO3)cc1	-3	0	0	6	0	-1
COc1cccc(NC(=S)N2CCN(c3ccc([N+](=O)[O-])cc3)CC2)c1	0	2	-1	-3	0	1.1*
COCC1CCN(C(=O)c2cc(COc3cc(C)c(Cl)c(C)c3)on2)C1 (configuration not stated)	6.3*	9	0	5	1	0
O=C(CC(c1ccco1)S(=O)(=O)c1ccccc1)c1ccccc1 (configuration not stated)	0	3	3	0	0	-2
SMILES	hcDAF12 agonist	hgDAF-12 ag	DAX1 inh-1	AHR activator	DAX1 inh-2	ssDAF12 agonist
COc1ccc(OC(=O)COc2cc(C)ccc2C)cc1	-1	1	-2	0	-1	-1
Nc1ccccc1C(=O)N/N=C1/C2CN3CCN(C2)CC1(Cc1ccccc1)C3	2	8	4.5*	11	2	0
CSc1ncccc1C(=O)OCC(=O)c1cc(C)n(C)c1C	6.4*	4	4.3*	0	2	1
O/N=C1\CCCC\C1=C/c1ccccc1	-1	3	-1	3	1	-2
Nc1c(Cl)c(Cl)nc(C(=O)OCC(=O)NC2CCCCC2)c1Cl	2	0	0	29	-1	0
Cn1nccc1-c1ccc(C(=O)NCc2ccco2)c2occc12	1	13*	/	/	3	0
COc1cc([C@H]2Oc3c(OC)cc(CCCO[C@@H]4O[C@H](CO)[C@@H](O)[C@H](O)[C@H]4O)cc3[C@@H]2CO)ccc1O	1	-1	4.7*	-1	2	-1
O=C(O)CCC(NC(=O)c1cncc(O)c1)C(=O)O (configuration not stated)	0	-1	0	0	0	-1
Cc1ccc2cccc(NC(=S)NC(=O)c3ccccc3)c2n1	5.7*	2	-1	56*	0	1.0*
COc1ccc(Nc2cc(C)nc3nc(C)nn23)cc1Cl	-1	-2	4.6*	13	-1	-1
COC(=O)C(Cc1c[nH]c2ccccc12)NC(=O)C(C)C (configuration not stated)	1	-1	0	2	-1	-1
Cn1c(CC(=O)Nc2ccc(F)cc2)c(Sc2ccccc2)c2ccccc21	6.5*	0	0	22	0	-1
CC(=O)c1cc2c(cc1NC(=O)C1CN(C(C)=O)c3ccccc3O1)OCO2 (configuration not stated)	4	0	0	53*	-1	0
CCC[C@H]1CN(c2ccccc2)C(=O)[C@@H]1CC(=O)Nc1ccc(Br)cc1	1	4	7.8*	/	1	0
N#CC1=C(SCC(=O)c2ccccc2)NC2=C(C(=O)CCC2)C1c1ccco1 (configuration not stated)	2	13*	0	15	-1	-1
CCCCN(C(=O)CCN1C(=O)C2CC=CCC2C1=O)c1c(N)n(CCCC)c(=O)[nH]c1=O (configuration not stated)	-1	2	4.3*	/	0	-1
O=C(Cn1c(=O)oc2ccccc21)N1CCN(c2ccccc2)CC1	0	-2	0	6	0	-1
Cc1cc2c(cc1S(=O)(=O)N(C)Cc1ccccc1)n(C)c(=O)c(=O)n2C	-2	-1	-2	-1	0	-1
C/C(=N\NC(=S)NCC(C)(C)C)c1cc(F)cc(F)c1O	0	1	4.7*	2	0	0
Cc1ccc2sc(NNC(=O)c3cc(=O)c4ccccc4o3)nc2c1C	2	3	1	76*	-1	0
Cc1ccc2oc(C(=O)NCC(c3ccco3)N3CCCC3)c(C)c2c1 (configuration not stated)	4	3	0	12	0	0
C[C@@H]1CN([C@@H](C)CO)C(=O)CCCn2cc(nn2)CO[C@H]1CN(C)C(=O)c1ccncc1	2	0	/	/	0	-1
COc1ccc(/C=N/Nc2ncnc3sc(C)c(C)c23)cc1	-1	1	2	62*	1	-1
CCn1c2ccccc2c2cc(NC(=O)COC(=O)c3cccc(S(=O)(=O)NC)c3)ccc21	-1	-3	-1	100*	0	-1
COC(=O)c1cc(=O)c2c([N+](=O)[O-])ccc(OC)c2o1	-2	-1	4.6*	-2	0	-1
